Screening results: PubChem BioAssay, several laboratories
14-3-3 Bad PPI: inhibitors of 14-3-3 zeta/Bad binding, primary screen, biochemical, TR-FRET, bovine 14-3-3 zeta; AID 781, 2007; TR-FRET 14-3-3zeta/Dy647-pBad peptide displacement, 1 h; inhibition, % at 21.7 µM; 220,000 compounds, 0.71% hits; 14-3-3 protein zeta/delta (Bos taurus), P63103;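 active = inhibition above about 70%, limit read from the data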
Target sequence (P63103 whole entry, looked up): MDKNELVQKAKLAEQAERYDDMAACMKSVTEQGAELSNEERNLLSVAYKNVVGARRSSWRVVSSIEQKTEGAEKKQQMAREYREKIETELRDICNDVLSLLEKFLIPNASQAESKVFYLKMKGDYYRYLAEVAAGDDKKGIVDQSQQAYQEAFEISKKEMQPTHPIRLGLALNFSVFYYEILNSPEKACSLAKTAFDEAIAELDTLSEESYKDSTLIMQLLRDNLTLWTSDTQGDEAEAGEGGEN
MsrA inh: bovine MsrA enzyme inhibitors, primary screen, biochemical, absorbance, HTS. Methionine sulfoxide reductase A (Bos taurus). purified bovine MsrA, absorbance read-out. inhibition, % at 15.5 µM. 360,000 compounds, 0.75% hits. AID 651718, 2012
pCIP destab: p/CIP-EGFP fusion destabilizers, primary screen, fluorescence, F442A cells; decrease of EGFP signal, % at 10 µM; 16 h; 290,000 compounds, 0.01% hits;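 active = EGFP signal decrease of at least 30% at 10 µM or well 3 SD below plate mean, unless failing retest; inactive = the rest, including hits failing retest or dose response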
bovine MsrA act: bovine MsrA enzyme activators, primary screen, biochemical, absorbance, HTS | 360,000 compounds, 0.3% hits | purified bovine MsrA, absorbance read-out | Methionine sulfoxide reductase A (Bos taurus) | activation, % at 10.6 µM | AID 602163, 2012; in the data active = activation above about 7.5%
MsrA conf: bovine MsrA inhibitors, retest, confirmation, biochemical, absorbance, HTS; shares compounds with MsrA inh; purified bovine MsrA, absorbance read-out; inhibition, % at 15.5 µM; 2,300 compounds, 41% hits; AID 651822, 2012;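 also: coupled to thioredoxin reductase with NADPH and selenocystamine and DMSO as substrate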
Each line names hits and unclear results; the compound was inactive in the other large screens (follow-up assays come after a bar, where shown). In the library only some 1.4% were active in any assay of this set; here they are far more common. Rule as the data show it, unless noted: active = inhibition above about 4.5%; inactive = the rest.

COc1ccc(/C=C/C(=O)Nc2ccncc2)cc1OC	MsrA inh 5.8 | MsrA conf inactive
Cc1nn(C2CCS(=O)(=O)C2)c(C)c1CN(C)C(=O)c1ccc(Cl)cc1 (stereo not drawn)	none (no result: 14-3-3 Bad PPI, pCIP destab)
COc1cccc(-c2cc3c(-n4cccc4)ncnc3o2)c1	MsrA inh 5.5 | MsrA conf inactive
CCCCCCCCCCCCCCCC[n+]1ccccc1	none (no result: 14-3-3 Bad PPI, pCIP destab)
COc1ccc(-n2c(SCC(=O)NCc3ccco3)nc3sc4c(c3c2=O)CCN(C)C4)cc1	none (no result: 14-3-3 Bad PPI)
CN(C)c1ccc(/C=N/NC(=O)CNC(=O)c2ccncc2)cc1	MsrA inh 5.1 (no result: 14-3-3 Bad PPI) | MsrA conf 5.1
O=C(N/N=C/C=N/NC(=O)c1ccco1)c1ccco1	MsrA inh 7.6 (no result: 14-3-3 Bad PPI) | MsrA conf 6.1
CN(CCO)S(=O)(=O)c1ccc2c(c1)C(=NNC(N)=O)c1cc(S(=O)(=O)N(C)CCO)ccc1-2	MsrA inh 4.8 | MsrA conf inactive
CCCn1c2ccccc2c2cnn(CC(=O)NCCCN3CCN(c4ccccc4)CC3)c(=O)c21	none (no result: 14-3-3 Bad PPI)
COc1ccc(C)cc1NC(=O)C(Sc1nnc(Nc2cc(C)ccc2OC)s1)c1ccccc1 (stereo not drawn)	MsrA inh 5.2 | MsrA conf inactive
CCn1c(SCC(=O)NC2=NCCS2)nnc1C(C)NC(=O)c1ccccc1Br (stereo not drawn)	none (no result: 14-3-3 Bad PPI)
CC(=O)c1ccc(N/N=C2/CCCNC2=O)cc1	MsrA inh 7.4 | MsrA conf 6.2
CSc1ccc(Oc2cccc3c2S(=O)(=O)N(C2CC2)C[C@@H](COCc2ccccc2)O3)cc1C	none (no result: 14-3-3 Bad PPI, pCIP destab, bovine MsrA act)
CS(=O)(=O)NNC(=O)Cn1nnc(-c2ccc(OCc3ccccc3Cl)cc2)n1	none (no result: 14-3-3 Bad PPI, pCIP destab)
N#Cc1c(N2CCCCC2)nc(N)c2c(N)nc3c(c12)CC(c1ccccc1)O3 (stereo not drawn)	none
O=[N+]([O-])c1cc([N+](=O)[O-])c(N2CCOCC2)cc1NCc1ccccc1	MsrA inh 36 | MsrA conf 36
Cc1c(OCC(N)=O)ccc2c(-c3ccccc3)cc(=O)oc12	MsrA inh 31.1 (no result: 14-3-3 Bad PPI) | MsrA conf 40.0
CN(C)c1ccc(/C=N/NC(=O)c2ccc3nc[nH]c3c2)cc1	MsrA inh 4.9 | MsrA conf 4.9
NC(N)=NC1=NC(=O)/C(=C/c2ccccc2-n2cccn2)S1	MsrA inh 5.3 | MsrA conf inactive
CCOC(=O)c1nnn(-c2nonc2N)c1CSc1ccccc1	none
CC(C)c1[nH]nc2c1C(c1ccccc1)N(c1ccccc1)C2=O (stereo not drawn)	none (no result: 14-3-3 Bad PPI, pCIP destab, bovine MsrA act)
CCOc1ccc(NC(=O)c2ccc(F)c(S(=O)(=O)N3CCCC3)c2)cc1	none (no result: 14-3-3 Bad PPI, pCIP destab)
O=c1nccc(N/N=C/c2cccc(O)c2)[nH]1	MsrA inh 6.8 (no result: 14-3-3 Bad PPI) | MsrA conf inactive
O=C1NC2(CCCCCC2)C(=O)N1Cc1c(F)cccc1Cl	none (no result: 14-3-3 Bad PPI)
CC(=O)c1c(COC(=O)c2ccco2)nc2ccccc2[n+]1[O-]	none (no result: 14-3-3 Bad PPI)
Cc1nc(C)c(N)c(=O)[nH]1	none
O=C(COC(=O)C1CCN(/C=C/C(=O)C(F)(F)F)CC1)Nc1ccccc1	MsrA inh 4.8 | MsrA conf inactive
COc1cc(/C=N/Nc2ccnc(=O)[nH]2)ccc1O	MsrA inh 6.9 (no result: 14-3-3 Bad PPI) | MsrA conf 6.3
CCOC(=O)CC(C)(C)/C(C)=N/Nc1ccc([N+](=O)[O-])cc1[N+](=O)[O-]	MsrA inh 9.8 | MsrA conf 13
COc1ccc(/C=N/N=C(\N)c2nonc2N)cc1	MsrA inh 5.3 | MsrA conf inactive
Cn1ccnc1Sc1cc(NCCCO)c([N+](=O)[O-])c2nonc12	MsrA inh 5.7 | MsrA conf inactive
Cc1cc(C)n2nc(C(F)(F)F)c(-c3ccccc3)c2n1	MsrA inh 4.8 | MsrA conf inactive
Cc1ccsc1C(=O)OCC(=O)NC1CCCCC1C (stereo not drawn)	none (no result: 14-3-3 Bad PPI, pCIP destab)
CCCCS(=O)(=O)N1C2=NC(C(=O)OCC)=C(C(=O)OCC)C3N(Cc4ccc(Br)cc4)c4ccccc4[C@]23C[C@H]1C(=O)OC (stereo partly drawn)	none (no result: 14-3-3 Bad PPI, pCIP destab, bovine MsrA act)
COc1cc(/C=N/NC(=O)c2ccc3c(c2)OCCO3)c(Br)c(Br)c1O	none (no result: 14-3-3 Bad PPI)
COC(=O)C1=C(C(=O)OC)SC2(S1)C(C(=O)OC)=C(C(=O)OC)SC1=C2c2cc(C)ccc2NC1(C)C	MsrA inh 6.1 | MsrA conf inactive
O=C(N[C@H](C(=O)N1CCC[C@H]1C(=O)NCCc1ccccc1Cl)c1ccccc1)c1ccc(Cl)c(Cl)c1	none (no result: 14-3-3 Bad PPI, pCIP destab, bovine MsrA act)
CCc1cc2c(-c3ccccc3)cc(=O)oc2cc1OCC(C)=O	none (no result: 14-3-3 Bad PPI)
COc1ccc(-c2nnc(-c3cccs3)o2)cc1OC	MsrA inh 5.3 | MsrA conf inactive
C[C@H](CO)N1C[C@H](C)[C@@H](CN(C)Cc2ccccn2)Oc2ncc(Br)cc2C1=O	none (no result: 14-3-3 Bad PPI, pCIP destab)
O=c1oc2c(-c3ccc([N+](=O)[O-])cc3)cc(O)cc2s1	MsrA inh 7.5 | MsrA conf inactive
O=C(O)c1ccccc1CSc1nc2ccccc2n1Cc1ccccc1C(=O)O	none
CCn1c(CNC(=O)c2ccccc2Br)nnc1SCC(=O)NC1=NCCS1	MsrA inh 6.5 (no result: 14-3-3 Bad PPI) | MsrA conf inactive
Nc1cc2sc(-c3ccc(C(=O)O)cc3)nc2cc1Cl	MsrA inh 5.5 | MsrA conf inactive
COc1ccc(/C=N/N=C2\SCC(=O)N2c2c(C)n(C)n(-c3ccccc3)c2=O)cc1OC	MsrA inh 5.7 | MsrA conf inactive
COc1ccc(-c2cc(-c3ccccc3)nc(=O)[nH]2)cc1	MsrA inh 5.3 | MsrA conf inactive
COc1ccc(NC(=O)/C=C/c2ccc(OC)c(OC)c2)cn1	MsrA inh 6.8 | MsrA conf inactive
COCCN(Cc1ccc(C)c(Br)c1)C(=O)Cn1cnc(S(=O)(=O)N2CCCC2)c1	none (no result: 14-3-3 Bad PPI)
CCOC(=O)c1cc(C#N)c(N2CCN(c3ccccn3)CC2)nc1-c1ccccc1	none
Nc1nc2c(ncn2[C@@H]2O[C@H](C(=O)NCCCN3CCCC3=O)[C@@H](O)[C@H]2O)c(=O)[nH]1	none (no result: 14-3-3 Bad PPI, pCIP destab, bovine MsrA act)
COc1ccc(/C=C/C(=O)NC(=S)NNC(=O)c2cccnc2)cc1OC	MsrA inh 5.6 | MsrA conf 5.6
COc1ccc2c(Cl)c(C(=O)NCCc3ccc(S(N)(=O)=O)cc3)sc2c1	none (no result: 14-3-3 Bad PPI)
CCc1ccc(S(=O)(=O)Nc2cccc(-c3ccc4nnc(C)n4n3)c2)s1	none (no result: 14-3-3 Bad PPI, pCIP destab)
Nc1ccc(-c2nc3ccc(C(=O)O)cc3s2)cc1	MsrA inh 5.9 | MsrA conf 7.2
Cc1ccc[n+](/C(=C\C(=C=[N-])C#N)C(=O)c2ccc(Cl)cc2)c1	MsrA inh 4.8 | MsrA conf 5.0
Cc1ccc(NS(=O)(=O)c2cc(-c3n[nH]c(=O)c4ccccc34)ccc2C)cc1	MsrA inh 5.2 | MsrA conf 5.0
CN(C)c1ccc(/C=C(\NC(=O)c2ccccc2)C(=O)NCCN2CCOCC2)cc1	MsrA inh 5.3 (no result: 14-3-3 Bad PPI) | MsrA conf inactive
